Results from PubChem BioAssay.
Where “and” joins values, the source holds several entries; their conditions need not be identical. Equal entries are not always repeated. Calls of active or inactive are those of the source. Cut-off read from the data, not from the text of the source, unless noted: active = inhibition above about 25%; inactive = the rest.

What was measured:
[1] = target: Nuclear receptor coactivator 3 (Homo sapiens) (UniProt Q9Y6Q9); assay: NCOA3 GAL4-fusion reporter inhibition – cell-based, luminescence, quadruplicate, confirmation (AID 588792;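 active = mean inhibition over 43.08%, the solvent-only control mean plus 3 SD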;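 note: 0% = DMSO treated cells and 100% = gossypol at 36 µM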); conditions: HEK293 GAL4-SRC3 luciferase reporter, at 3.6 µM, stronger effect = higher value
[2] = system: transactivating tegument protein VP16 (Human herpesvirus 1), Gal4-VP16 luciferase reporter; assay: repression of VP16-driven luciferase reporter – cell-based, luminescence, high throughput, counter-screen for SRC3 inhibitor project (AID 588794; in the data active = inhibition above about 30%); conditions: mammalian cells, at 3.6 µM, stronger effect = higher value
[3] = target: Nuclear receptor coactivator 1 (Homo sapiens) (UniProt Q15788); assay: NCOA1 GAL4-fusion reporter inhibition – cell-based, luminescence, quadruplicate, confirmation (AID 588820;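 active = mean inhibition above 46.68%, the untreated control wells mean plus 3 SD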;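 note: 0% = DMSO wells and 100% = gossypol 36 µM treated wells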); conditions: HEK293 GAL4-SRC1 luciferase reporter, at 3.6 µM, stronger effect = higher value
[4] = repression of VP16-driven luciferase reporter – cell-based, luminescence, high throughput, counter-screen for SRC1 inhibitor project (AID 588824); conditions: cell-based VP16 transactivation luciferase luminescence; at 3.6 µM; stronger effect = higher value
[5] = system: transactivating tegument protein VP16 (Human herpesvirus 1); assay: compounds suppressing VP16-driven luciferase signal – cell-based, luminescence, single concentration, counter-screen for SRC2 inhibitor project (AID 652007; in the data active = inhibition above about 36%); conditions: cell-based VP16 transactivation luciferase reporter, at 8.9 µM, stronger effect = higher value
[6] = target: Nuclear receptor coactivator 2 (Homo sapiens) (UniProt Q15596); assay: inhibition of GAL4-SRC2 driven luciferase expression – cell-based, luminescence, HEK293, triplicate, confirmation (AID 652008;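 active = mean inhibition above 46.5%, the solvent-only control mean plus 3 SD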;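 note: 0% = DMSO-treated cells and 100% = Gossypol at 36 µM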); conditions: HEK293 GAL4-SRC2 luciferase reporter, at 8.9 µM, stronger effect = higher value

Measured: inhibition

Sequence of Nuclear receptor coactivator 2 (Homo sapiens) (Q15596 whole entry, looked up, the tested form may be a part): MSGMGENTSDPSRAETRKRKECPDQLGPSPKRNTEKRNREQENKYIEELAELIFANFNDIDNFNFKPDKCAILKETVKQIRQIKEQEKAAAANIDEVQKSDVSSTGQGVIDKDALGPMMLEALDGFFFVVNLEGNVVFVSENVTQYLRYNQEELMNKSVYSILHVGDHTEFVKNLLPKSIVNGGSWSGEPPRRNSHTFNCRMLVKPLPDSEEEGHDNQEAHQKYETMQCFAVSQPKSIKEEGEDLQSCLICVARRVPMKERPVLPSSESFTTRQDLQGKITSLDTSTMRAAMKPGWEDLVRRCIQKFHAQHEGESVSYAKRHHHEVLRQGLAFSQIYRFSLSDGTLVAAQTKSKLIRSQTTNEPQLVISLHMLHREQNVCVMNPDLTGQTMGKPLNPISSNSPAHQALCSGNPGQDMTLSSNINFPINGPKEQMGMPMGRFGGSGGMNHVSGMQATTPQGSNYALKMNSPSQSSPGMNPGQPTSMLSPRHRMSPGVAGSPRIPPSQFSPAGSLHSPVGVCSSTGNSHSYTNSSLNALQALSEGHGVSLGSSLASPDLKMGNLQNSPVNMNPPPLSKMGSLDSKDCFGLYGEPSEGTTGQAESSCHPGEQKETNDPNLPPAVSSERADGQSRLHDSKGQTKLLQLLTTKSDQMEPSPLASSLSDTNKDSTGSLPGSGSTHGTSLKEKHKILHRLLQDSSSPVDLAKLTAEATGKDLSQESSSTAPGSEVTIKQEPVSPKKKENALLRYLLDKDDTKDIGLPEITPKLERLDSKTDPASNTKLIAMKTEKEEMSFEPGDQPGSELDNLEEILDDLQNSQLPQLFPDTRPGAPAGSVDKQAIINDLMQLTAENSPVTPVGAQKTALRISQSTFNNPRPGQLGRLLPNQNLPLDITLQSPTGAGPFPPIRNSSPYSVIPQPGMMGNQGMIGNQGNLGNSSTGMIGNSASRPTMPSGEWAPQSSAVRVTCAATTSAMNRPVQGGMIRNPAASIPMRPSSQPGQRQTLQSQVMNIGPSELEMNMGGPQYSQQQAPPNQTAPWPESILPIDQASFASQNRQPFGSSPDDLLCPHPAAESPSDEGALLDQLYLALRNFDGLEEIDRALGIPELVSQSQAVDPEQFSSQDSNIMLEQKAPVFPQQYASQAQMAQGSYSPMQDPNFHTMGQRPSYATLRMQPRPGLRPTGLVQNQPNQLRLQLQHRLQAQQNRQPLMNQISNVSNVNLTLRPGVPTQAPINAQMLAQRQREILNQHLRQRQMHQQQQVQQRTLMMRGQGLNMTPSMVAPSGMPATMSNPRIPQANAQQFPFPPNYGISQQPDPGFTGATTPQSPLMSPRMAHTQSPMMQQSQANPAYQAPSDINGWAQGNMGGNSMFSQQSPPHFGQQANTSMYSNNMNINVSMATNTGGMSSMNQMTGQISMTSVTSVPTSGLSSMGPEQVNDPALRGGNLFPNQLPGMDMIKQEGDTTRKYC
Sequence of Nuclear receptor coactivator 3 (Homo sapiens) (Q9Y6Q9 whole entry, looked up, the tested form may be a part): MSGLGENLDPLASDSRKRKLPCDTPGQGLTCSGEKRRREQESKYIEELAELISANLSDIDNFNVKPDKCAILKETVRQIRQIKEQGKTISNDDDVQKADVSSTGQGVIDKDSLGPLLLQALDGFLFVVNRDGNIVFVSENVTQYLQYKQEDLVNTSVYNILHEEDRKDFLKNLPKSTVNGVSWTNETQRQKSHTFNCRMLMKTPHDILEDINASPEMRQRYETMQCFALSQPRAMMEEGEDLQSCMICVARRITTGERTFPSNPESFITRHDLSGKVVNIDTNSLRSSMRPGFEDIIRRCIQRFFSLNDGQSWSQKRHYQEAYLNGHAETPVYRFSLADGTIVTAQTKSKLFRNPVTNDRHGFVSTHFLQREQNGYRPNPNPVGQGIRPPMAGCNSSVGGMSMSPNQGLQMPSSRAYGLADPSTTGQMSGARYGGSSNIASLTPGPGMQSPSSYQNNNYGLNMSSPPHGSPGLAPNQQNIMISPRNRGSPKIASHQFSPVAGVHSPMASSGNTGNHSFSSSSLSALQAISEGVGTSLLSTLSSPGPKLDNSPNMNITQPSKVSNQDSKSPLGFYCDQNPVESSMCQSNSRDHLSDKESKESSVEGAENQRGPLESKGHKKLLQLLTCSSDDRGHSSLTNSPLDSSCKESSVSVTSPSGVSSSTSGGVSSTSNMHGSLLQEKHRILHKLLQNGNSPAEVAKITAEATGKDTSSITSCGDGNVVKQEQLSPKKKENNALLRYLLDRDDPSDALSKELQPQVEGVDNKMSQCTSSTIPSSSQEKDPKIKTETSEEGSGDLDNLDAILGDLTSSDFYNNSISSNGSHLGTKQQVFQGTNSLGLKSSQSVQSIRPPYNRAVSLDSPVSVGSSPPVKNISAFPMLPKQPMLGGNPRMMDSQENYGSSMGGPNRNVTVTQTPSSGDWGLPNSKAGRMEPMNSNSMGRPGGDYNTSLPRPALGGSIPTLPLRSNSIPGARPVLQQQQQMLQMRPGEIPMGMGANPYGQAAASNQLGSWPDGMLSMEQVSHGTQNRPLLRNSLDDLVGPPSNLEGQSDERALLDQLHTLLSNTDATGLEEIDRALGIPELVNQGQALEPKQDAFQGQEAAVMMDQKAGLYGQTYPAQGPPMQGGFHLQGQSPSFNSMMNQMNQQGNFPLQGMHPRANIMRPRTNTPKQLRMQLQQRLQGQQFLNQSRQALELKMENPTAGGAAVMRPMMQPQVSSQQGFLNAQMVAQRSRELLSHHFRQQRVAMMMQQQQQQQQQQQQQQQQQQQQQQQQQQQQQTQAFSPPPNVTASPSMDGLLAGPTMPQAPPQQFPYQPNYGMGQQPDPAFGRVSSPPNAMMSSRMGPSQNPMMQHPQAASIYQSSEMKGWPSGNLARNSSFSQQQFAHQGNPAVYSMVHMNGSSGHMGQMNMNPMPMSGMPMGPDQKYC
Sequence of Nuclear receptor coactivator 1 (Homo sapiens) (Q15788 whole entry, looked up, the tested form may be a part): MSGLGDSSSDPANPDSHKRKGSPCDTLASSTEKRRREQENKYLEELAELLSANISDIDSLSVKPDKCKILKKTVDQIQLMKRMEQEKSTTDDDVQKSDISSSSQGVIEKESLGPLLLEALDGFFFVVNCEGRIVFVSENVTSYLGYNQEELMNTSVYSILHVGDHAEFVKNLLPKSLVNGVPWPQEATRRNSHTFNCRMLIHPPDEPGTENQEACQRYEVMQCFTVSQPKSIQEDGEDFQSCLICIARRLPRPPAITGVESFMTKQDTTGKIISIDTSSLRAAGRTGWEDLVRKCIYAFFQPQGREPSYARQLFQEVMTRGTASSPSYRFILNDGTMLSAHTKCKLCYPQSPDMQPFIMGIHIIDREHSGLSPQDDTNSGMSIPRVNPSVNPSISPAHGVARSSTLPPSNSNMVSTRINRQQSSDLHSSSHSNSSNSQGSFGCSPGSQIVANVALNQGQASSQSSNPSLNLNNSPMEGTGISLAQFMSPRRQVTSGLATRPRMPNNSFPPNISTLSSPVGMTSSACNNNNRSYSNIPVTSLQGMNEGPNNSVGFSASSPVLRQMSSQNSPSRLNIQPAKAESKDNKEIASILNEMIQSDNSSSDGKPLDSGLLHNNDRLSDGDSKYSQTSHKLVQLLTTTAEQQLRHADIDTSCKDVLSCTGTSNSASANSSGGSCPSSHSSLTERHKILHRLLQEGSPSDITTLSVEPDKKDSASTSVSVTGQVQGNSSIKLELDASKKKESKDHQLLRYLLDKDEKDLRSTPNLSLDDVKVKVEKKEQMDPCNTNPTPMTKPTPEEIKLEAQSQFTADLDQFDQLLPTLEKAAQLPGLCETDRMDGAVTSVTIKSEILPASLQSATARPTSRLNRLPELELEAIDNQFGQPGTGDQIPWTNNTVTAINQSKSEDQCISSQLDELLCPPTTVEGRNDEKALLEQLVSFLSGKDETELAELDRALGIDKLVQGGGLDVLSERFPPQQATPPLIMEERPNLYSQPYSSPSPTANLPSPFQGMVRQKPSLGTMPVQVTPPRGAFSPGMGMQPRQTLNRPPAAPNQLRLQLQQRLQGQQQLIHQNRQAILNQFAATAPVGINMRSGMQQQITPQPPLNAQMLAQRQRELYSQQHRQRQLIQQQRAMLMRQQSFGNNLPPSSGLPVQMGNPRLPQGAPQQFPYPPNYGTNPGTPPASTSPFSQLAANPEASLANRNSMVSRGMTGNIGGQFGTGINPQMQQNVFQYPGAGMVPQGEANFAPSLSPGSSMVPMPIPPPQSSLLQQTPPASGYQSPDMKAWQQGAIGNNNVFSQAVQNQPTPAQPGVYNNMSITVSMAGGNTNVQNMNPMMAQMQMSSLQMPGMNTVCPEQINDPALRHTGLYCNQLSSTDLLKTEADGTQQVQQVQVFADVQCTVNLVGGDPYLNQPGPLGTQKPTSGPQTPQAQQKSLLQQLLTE

CC(C)(C)c1ccc(Oc2ccc(NC(=O)c3ccccc3C(=O)O)cn2)cc1
inactive: [1] 4.23% | [2] 10.3% | [3] 2.66% | [4] 7.37%
active: [5] 39.5% | [6] 62.4%

COc1cncc(-c2cnc3sc(NCCc4ccccn4)nn23)c1
inactive: [5] 3.51%
active: [1] 56.8% | [2] 33.6% | [3] 48.4% | [4] 30.6% | [6] 50.2%

CCc1c(C#N)sc(C(N)=O)c1CC
inactive: [1] 27.8% | [2] 20.5% | [3] 20.6% | [4] 13.2% | [5] 8.1% | [6] 25.6%

Cc1nn(C(C)(C)C)c(C)c1/C=N/OC(=O)Nc1ccc(Cl)c(Cl)c1
inactive: [1] 20.2% | [2] 16.6% | [3] 25.3% | [4] 12%
active: [5] 63% | [6] 82%

NNC(=O)c1cc2ccccc2cc1O
inactive: [2] 12.8% | [3] 37.5% | [4] 19.3% | [5] 16.4%
active: [1] 67.7% | [6] 77.8%

CCOC(=O)c1cccc(NS(=O)(=O)c2ccc(NC(C)=O)cc2)c1
inactive: [3] 40.5% | [5] -6.82% | [6] 40.8%
active: [1] 43.5% | [2] 35.8% | [4] 26.5%

O=C(Nc1ccc(C(=O)N2CCOCC2)cc1)Nc1cccc(C(F)(F)F)c1
inactive: [5] -0.39% | [6] 36.4%
active: [1] 66.9% | [2] 43.2% | [3] 64.3% | [4] 38.8%

Cc1ccc(C)c(N2CCN(C(=O)CCS(=O)(=O)c3ccc4c(c3)NC(=O)CO4)CC2)c1
inactive: [1] -1.43% | [2] 16.3% | [3] -0.57% | [4] 17.9% | [5] 3.15% | [6] 15.3%

CC(C)(C)c1ccc(C(=O)NC(=S)Nc2nc3c(s2)CCCC3)cc1
inactive: [1] 20.4% | [2] -9.66% | [3] -33.4% | [4] -47.4% | [5] 0.2% | [6] 34.8%

CN(C)c1ccc(C(=S)Nc2ccccc2)cc1
inactive: [1] 39.1% | [2] 13.3% | [3] -21.5% | [4] -24.4% | [5] -5.11%
active: [6] 51.1%

S=c1[nH]nc(C2CCCCC2)n1/N=C/c1ccncc1
inactive: [5] 10.3%
active: [1] 75.2% | [2] 60.4% | [3] 64.6% | [4] 60.1% | [6] 51.4%

Cc1csc(SCC(=O)Nc2cccc3nsnc23)n1
inactive: [5] -58.8% | [6] 19.4%
active: [1] 66.3% | [2] 35.1% | [3] 57.9% | [4] 37.7%

CCCCCN1C=CC(=C2C(=O)c3ccccc3C2=O)C=C1
active: [1] 44.2% | [2] 31.3% | [5] 55.1% | [6] 77.3%
inactive: [3] -55.8% | [4] 15.5%

O=C(CCCN1C(=O)/C(=C/c2ccccc2Cl)SC1=S)NNC(=O)c1ccncc1
inactive: [1] 14.7% | [2] 8.23% | [3] 10.8% | [4] 10.8%
active: [5] 40.6% | [6] 65.4%

O=C(CCCN1C(=O)/C(=C/c2ccccc2Cl)SC1=S)NNC(=O)c1ccc(Cl)cc1Cl
inactive: [3] 37.1%
active: [1] 55% | [2] 32.6% | [4] 33% | [5] 76.7% | [6] 92.4%

C=C1C(=O)[C@@]23[C@H](O)C[C@@H]4C(C)(C)CC[C@H](O)[C@@]4(C)[C@@H]2CC[C@@H]1[C@H]3O
active: [2] 49.6% | [4] 46.2% | [6] 66.4%
inactive: [1] 28.5% | [3] -18% | [5] 33.9%

COc1ccc2[nH]c(=O)c3c(c2c1)OC(C)(C)C=C3
inactive: [5] 9.64%
active: [1] 77.6% | [2] 41.7% | [3] 69.9% | [4] 44% | [6] 51.3%

COc1ccc(/C=C2/SC(=S)N(CCC(=O)O)C2=O)cc1
active: [6] 85.1%
inactive: [1] 34.8% | [2] 4.06% | [3] 23% | [4] 0.23% | [5] -21.3%

Cc1ccc(Sc2c(C=O)c3ccccc3n2C)cc1
inactive: [5] 7.13% | [6] 42.5%
active: [1] 63.2% | [2] 42.4% | [3] 54% | [4] 46.9%

COc1ccc(Nc2ccnc3ccccc23)cc1
active: [2] 30.3% | [3] 52.8% | [4] 26.4%
inactive: [1] 41.8% | [5] -20.9% | [6] 30%

Cc1c([N+](=O)[O-])c2ccc(O)cc2n1-c1ccccc1
active: [1] 53.5% | [2] 31.6% | [3] 55.4% | [4] 30.1%
inactive: [5] 2.8% | [6] 35.8%

c1cc2[nH]snc2c2nc(C3CC3)nc12
active: [1] 63.9% | [3] 53.3%
inactive: [2] 18.3% | [4] 23.3% | [5] -12.6% | [6] 19%

COCC(C)n1c(C)cc(C(=O)COC(=O)c2cccn2C)c1C (stereo not drawn)
active: [5] 48.1% | [6] 57.2%
inactive: [1] 9.47% | [2] -13.8% | [3] -58.2% | [4] -61%

C/C(=N\Nc1ncnc2sc(C)c(C)c12)c1ccccn1
active: [1] 63.2% | [2] 70.1% | [4] 50.4%
inactive: [3] 18.5% | [5] -48.8% | [6] 1.02%

CCOC(=O)c1cccc2c1-c1ccccc1/C2=N/O
inactive: [1] 39.8% | [2] 23.7% | [3] 46.5% | [4] 23.2% | [5] -10.8% | [6] 24.9%

OCCCNc1ncnc2scc(-c3ccc(Cl)cc3)c12
active: [1] 62.6% | [2] 47.1% | [3] 62.6% | [4] 39.2% | [6] 46.5%
inactive: [5] 5.28%

C=C1C(=O)O[C@H]2C[C@H]1[C@@H](OC(C)=O)C/C(C)=C/CC/C(C)=C\CC[C@]2(C)O
inactive: [3] 37% | [5] 34.3% | [6] 28.4%
active: [1] 43.6% | [2] 57.6% | [4] 49.1%

COc1ccc(-c2nc(-c3ccccn3)no2)cc1
inactive: [3] 16.6%
active: [1] 63.4% | [2] 48.2% | [4] 44.4% | [5] 62.5% | [6] 80.7%

CCn1c(Oc2ccccc2F)nc2c1c(=O)n(C)c(=O)n2C
inactive: [5] -5.89%
active: [1] 63% | [2] 51% | [3] 64.4% | [4] 47.2% | [6] 48.6%

Cc1ccc(OCC(=O)c2cc(C)n(-c3ccccc3)c2C)c([N+](=O)[O-])n1
inactive: [1] 38.5% | [2] -20.9% | [3] 29.1% | [4] -31.4% | [5] -12.8%
active: [6] 83.3%

COc1ccc(-c2cn[nH]c2-c2ccc(O)cc2O)cc1
inactive: [5] -0.83%
active: [1] 67.1% | [2] 46.2% | [3] 53.9% | [4] 37.3% | [6] 50%

CCCN(CC(=O)Nc1ccccc1C)C(=O)CCl
active: [1] 74.9% | [2] 48.1% | [3] 48.8% | [4] 53.4% | [5] 65.6% | [6] 75.8%

CCN(CC)c1ccc(/C=N/Nc2nc(C)cc(=O)[nH]2)c(O)c1
inactive: [5] -39.4% | [6] 29.6%
active: [1] 87.7% | [2] 78.7% | [3] 67.1% | [4] 74.3%

c1ccc(CNc2ncnc3ccccc23)cc1
inactive: [3] 17.6% and 34.3% | [5] 14%
active: [1] 47% | [2] 44.9% | [4] 34.9% and 44% | [6] 48.8%

NC(=O)c1sc2nc3c(c(-c4cccs4)c2c1N)CCCCC3
active: [1] 83.3% | [2] 58.4% | [3] 77.6% | [4] 65% | [6] 60.3%
inactive: [5] 7.38%

Cc1ccc2occ(/C=N/NC(=O)[C@@H](N)Cc3ccccc3)c(=O)c2c1
inactive: [1] 37.9% | [2] 17% | [3] 15.7% | [4] 23.3% | [5] 4.17% | [6] 44.1%

COc1ccc(-n2c(C)c(C(C)=O)c3cc(O)ccc32)cc1
active: [1] 76.1% | [2] 55.6% | [3] 64.1% | [4] 56.6% | [6] 54%
inactive: [5] -5.76%

Cc1c(C(C)NC(=O)c2cc(COc3cccc4cnccc34)on2)cnn1C (stereo not drawn)
active: [2] 40.4% | [4] 33.8% | [6] 46.9%
inactive: [1] 32.4% | [3] 38.3% | [5] 7.45%

c1cc(-c2cnc3cccnn23)c2cccnc2c1
inactive: [5] -9.33% | [6] 26.5%
active: [1] 65.8% | [2] 42.7% | [3] 57.9% | [4] 40.2%

O=C(CCl)N1N=C(c2ccco2)CC1c1ccco1 (stereo not drawn)
active: [1] 59.1% | [5] 36.6% | [6] 67.9%
inactive: [2] 12.5% | [3] 32.7% | [4] 4.7%

Cc1ccccc1C(=O)N1CCN(c2ccc(NC(=O)CSc3ccc(Cl)cc3)cc2)CC1
active: [1] 46.2% | [2] 45.8% | [3] 46.8% | [4] 38.8% | [6] 51.5%
inactive: [5] 18.4%

C=CCn1c(C)cc(C2=NNC(=NC(C)(C)C)SC2)c1C
active: [2] 33.7% | [6] 63%
inactive: [1] 28.8% | [3] -25.9% | [4] -16.9% | [5] 17.8%

Cc1cc(Sc2nnc(/N=C/N(C)C)s2)c2ccccc2n1
active: [2] 40.5% | [4] 33.8%
inactive: [1] 9.12% | [3] 2.4% | [5] -8.53% | [6] 24.6%
